This excerpt belongs to a sample that is enriched for hits.
GALC G270D act: A Novel Cell-Based Assay to Identify Small Molecules for B -Galactocerebrosidase | Potency, µM (series often up to 57.5 µM), hits mostly activators | P54803 | 145M-Twi-hGALC-G270D cells (Twitcher mouse brain line with human GALC G270D), HMU-beta-Gal fluorescence, 48 h | hit rate 0.1% among 45,000 | AID 1159614, 2016; note: nearly all actives have a fitted effect of over 65% in size
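Live 145M-Twi cells (Twitcher mouse brain-derived, GALC-null) stably expressing human GALC-G270D, with a wild-type GALC line, were compound-treated. Residual GALC activity was then read as fluorescence from 0.1 mM final HMU-β-gal at pH 5.2; higher signal means activation.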
NTMT1 inh: Primary qHTS for Inhibitors of N-terminal methyltransferase 1 (NTMT1): MTaseGlo Assay; N-terminal Xaa-Pro-Lys N-methyltransferase 1 (Homo sapiens), Q9BV86; NTMT1 MTase-Glo SAH luminescence, purified enzyme; Potency, µM (titrated, usually from 114 µM), usual class: inhibitors; hit rate 2.5% among 59,000; AID 1645870, 2021; note: nearly all actives have a fitted effect of over 65% in size
p53null 39C tox: qHTS Screen for Compounds that Selectively Target Cancer Cells with p53 Mutations: Cytotoxicity of p53 Null Cells at the Nonpermissive Temperature; hit rate 0.97% among 55,000; AID 904, 2007; H1299 p53-null (neo) cells, 39C, ATPlite viability, 24 h; Potency, µM (top dose mostly 46.1 µM), hits mostly cytotoxic; note: nearly all actives have a fitted effect of over 50% in size
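Luminescent ATP signal reported cell survival after H1299 lines (neo, p53 null; or p53 A138V) received up to 46 uM compound and 24 hr incubation at 39C.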
FH mod: Identification of activators of human fumarate hydratase by quantitative high-throughput screening; Fumarate hydratase, mitochondrial (Homo sapiens), P07954; FH coupled MDH/diaphorase resazurin fluorescence, 15 min; Potency, µM (top dose mostly 79.9 µM), actives largely listed as inhibitors; hit rate 0.22% among 54,000; AID 1347055, 2019; note: the screen sought activators but most active calls are inhibition curves; nearly all actives have a fitted effect of over 45% in size
Target sequence (P07954 whole entry, looked up): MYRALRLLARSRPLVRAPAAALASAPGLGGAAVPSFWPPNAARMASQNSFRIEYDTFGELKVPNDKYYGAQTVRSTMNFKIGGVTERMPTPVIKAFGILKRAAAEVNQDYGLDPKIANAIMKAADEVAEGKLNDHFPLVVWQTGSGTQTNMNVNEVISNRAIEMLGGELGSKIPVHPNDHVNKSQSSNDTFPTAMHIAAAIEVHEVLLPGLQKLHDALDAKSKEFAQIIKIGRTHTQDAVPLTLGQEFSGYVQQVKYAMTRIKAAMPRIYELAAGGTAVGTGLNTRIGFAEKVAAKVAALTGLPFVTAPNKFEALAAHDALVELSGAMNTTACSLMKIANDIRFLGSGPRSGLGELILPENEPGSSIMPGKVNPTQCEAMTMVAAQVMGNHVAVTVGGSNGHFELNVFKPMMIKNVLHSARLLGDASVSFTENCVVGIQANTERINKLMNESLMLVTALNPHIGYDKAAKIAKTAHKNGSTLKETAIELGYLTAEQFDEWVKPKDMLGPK
p53null 32C kill: qHTS Screen for Compounds that Selectively Target Cancer Cells with p53 Mutations: Cytotoxicity of p53 Null Cells at the Permissive Temperature; H1299-neo p53 null cells, ATP luminescence, 24 h, 32C; Potency, µM (titrated, usually from 46.1 µM), actives largely listed as cytotoxic; hit rate 0.62% among 55,000; note: nearly all actives have a fitted effect of over 55% in size
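ATP-content luminescence in p53-null H1299-neo cells after 24 h compound exposure (up to 46 uM) at 32C permissive temperature; 0% and 100% killing set by DMSO and 100 uM tamoxifen; Hill-equation AC50.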
DYRK1A KinaseGlo: Assay for Inhibitors of Dual-Specificity Tyrosine-(Y)-Phosphorylation Regulated Kinase 1A (Kinase-Glo assay); shares compounds with NTMT1 inh; recombinant DYRK1A, Kinase-Glo ATP depletion luminescence; Potency, µM (doses to about 76.9 µM), hits mostly inhibitors; hit rate 80% among 100
CLK4 inh: Confirmation Assay for Inhibitors of CDC-like Kinase 4 (Kinase-Glo Assay): SAR round 2. hit rate 90% among 90. recombinant Clk4, Kinase-Glo ATP luminescence, 4.5 h. shares compounds with NTMT1 inh. Potency, µM (series often up to 76.9 µM), usual class: inhibitors. AID 493204, 2011
USP2a K63: Confirmation Assay for Inhibitors of Ubiquitin-specific Protease USP2a Using CHOP2 as the Reporter: K633. hit rate 80% among 30. Potency, µM (highest dose often 57.5 µM), usual class: inhibitors. USP2 cleavage of DiUb K63-3IQF, fluorescence kinetic. shares compounds with NTMT1 inh
Casp6 inh: qHTS for Inhibitors of Ubiquitin-specific Protease USP2a Using CHOP2 as the Reporter: Caspase 6 Assay. shares compounds with NTMT1 inh. Caspase 6 enzyme, Caspase-Glo 6 luminescence. 30 tested, under 10 active. activity change, negative = inhibition, % at 46.1 µM
NNMT counter: Counterscreen qHTS for Inhibitors of N-terminal methyltransferase 1 (NTMT1): NNMT MTaseGlo assay. NNMT MTase-Glo luminescence, SAH detection. Potency, µM (titrated, usually from 57.1 µM), most hits filed as inhibitors. shares compounds with NTMT1 inh. AID 1645878, 2021. hit rate 10% among 120
Large screens that a line does not name were inactive (follow-up assays come after a bar, where shown). Calls come from the whole dose curve; as a rule, active = well fitted curve in the direction sought with a large enough effect; inconclusive = small, poorly fitted or top-dose-only effect, or another doubt; inactive = no such curve, though single readings can be large; an effect the other way counts as inactive or inconclusive.

COc1cc(N(C)CCN(C)C)c(N)cc1Nc1nccc(-c2cn(C)c3ccccc23)n1	none (no result: GALC G270D act, p53null 39C tox, p53null 32C kill)
O=C(NCCc1nc2ccccc2n1CCOc1ccc(F)cc1)C1CCCCC1	none (no result: GALC G270D act, p53null 39C tox, FH mod, p53null 32C kill)
COc1ccccc1NC(=O)Nc1ccc2ccccc2c1	FH mod inconclusive (no result: GALC G270D act, p53null 39C tox, p53null 32C kill) | NNMT counter inactive
COc1cc(N2CCN(C)CC2)ccc1Nc1ncc2c(n1)N(C)c1ccccc1C(=O)N2C	none (no result: GALC G270D act, p53null 39C tox, FH mod, p53null 32C kill)
Cc1cc(F)ccc1S(=O)(=O)Nc1cnccc1C(=O)Nc1nc(-c2ccccc2)cs1	none (no result: GALC G270D act, p53null 39C tox, FH mod, p53null 32C kill) | USP2a K63 1.9µM | Casp6 inh inactive
Cc1ccc(S(=O)(=O)Nc2ncccc2C(=O)Nc2nc(-c3ccccc3)cs2)cc1	none (no result: GALC G270D act, NTMT1 inh, p53null 39C tox, FH mod, p53null 32C kill) | USP2a K63 3.4µM | Casp6 inh inactive
Cc1ccc(S(=O)(=O)Nc2ccc(Cl)cc2C(=O)Nc2nc(-c3ccccc3)cs2)cc1	NTMT1 inh inconclusive (no result: GALC G270D act, p53null 39C tox, FH mod, p53null 32C kill) | USP2a K63 1.2µM | Casp6 inh inactive
Cc1cc(C=CC#N)cc(C)c1Nc1nc(Nc2ccc3scnc3c2)c2[nH]cnc2n1	none (no result: GALC G270D act, p53null 39C tox, FH mod, p53null 32C kill)
Cc1cccc(Nc2nc(-c3ccncc3)cs2)c1	NTMT1 inh 2.5µM (no result: GALC G270D act, p53null 39C tox, p53null 32C kill) | NNMT counter 8.9µM
COc1ccc2[nH]c3c(c2c1)CCN[C@]31CS[C@@H]2c3c(OC(C)=O)c(C)c4c(c3[C@H](COC1=O)N1[C@@H]2[C@H]2c3c(cc(C)c(OC)c3O)C[C@@H]([C@@H]1O)N2C)OCO4	none (no result: GALC G270D act, p53null 39C tox, FH mod, p53null 32C kill)
O=C(Nc1ccc(S(=O)(=O)Nc2nccs2)cc1)c1ccc2ccccc2c1	NTMT1 inh inconclusive (no result: GALC G270D act, p53null 39C tox, FH mod, p53null 32C kill) | USP2a K63 3.9µM | Casp6 inh inactive
COC(=O)c1nc2n(n1)C(c1cc(OC)ccc1OC)C=C(c1ccc(Br)cc1)N2 (configuration not stated)	none
CN(CCc1ccco1)c1ncnc2ccc(-c3ccc4c(c3)OCO4)cc12	NTMT1 inh inconclusive (no result: GALC G270D act, p53null 39C tox, FH mod, p53null 32C kill) | CLK4 inh 0.092µM
Cc1ccc(C2CC(=O)Nc3cc4c(cc32)OCCO4)cc1 (configuration not stated)	none
CC(c1ccco1)N(C)c1ncnc2ccc(-c3ccc4c(c3)OCO4)cc12 (configuration not stated)	none (no result: GALC G270D act, NTMT1 inh, p53null 39C tox, FH mod, p53null 32C kill) | DYRK1A KinaseGlo 0.26µM
Cc1ccc(S(=O)(=O)Nc2cc(C(F)(F)F)ccc2C(=O)Nc2nc(-c3ccccc3)cs2)cc1	NTMT1 inh inconclusive (no result: GALC G270D act, p53null 39C tox, FH mod, p53null 32C kill) | USP2a K63 1.7µM | Casp6 inh inactive
Cc1ccc(OCCn2c(CCN[S+](=O)([O-])C3CCCCC3)nc3ccccc32)cc1	none (no result: GALC G270D act, p53null 39C tox, FH mod, p53null 32C kill)
COc1ccc2nc(-c3cc(OC)c(OC)c(OC)c3)cc(C(=O)NCC(=O)Nc3ccc(C(C)=O)cc3)c2c1	none (no result: GALC G270D act, p53null 39C tox, p53null 32C kill) | NNMT counter inconclusive
CCCc1cc(F)c(S(=O)(=O)N2CCN(S(=O)(=O)c3ccc4c(c3)OCCO4)CC2)cc1F	none (no result: GALC G270D act, p53null 39C tox, FH mod, p53null 32C kill)

High-throughput results: PubChem, National Center for Advancing Translational Sciences (NCATS)
